# Several values for one entry are separate records, joined by “and”; a condition that tells them apart may be missing. Equal entries are not always repeated. Screen size: about 420,000 compounds; about 64,000 (15%) were called active. Another 27% or so got no clear call; they are omitted. Calls follow the shape of the dose curve; as a rule, active = well fitted inhibition curve with a large enough effect; inconclusive = small, poorly fitted or top-dose-only effect; inactive = flat fitted curve, though single readings scatter. A selection follows. A structure can be active in one record and inactive in another.
# Assay: qHTS for Inhibitors of human tyrosyl-DNA phosphodiesterase 1 (TDP1): qHTS in cells in absence of CPT; also: nearly all actives have a fitted effect of over 55% in size
# Settings: DT40 Tdp1-/- hTDP1 cells, no CPT, ATP luminescence, 48 h; activity change, negative = growth inhibition: at 46.2 µM (top of the series)
# How it was run: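 Seeded 400 DT40-hTDP1 cells/well (vehicle DMSO, no 20 nM CPT); pinned compounds; ≥48 hr at 37 °C; CellTiter-Glo luminescence as viability measure.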
# % is scaled to controls: 0 for no effect and ±100 for the full control effect; potency is read from the fitted curve at half-maximal effect.
SMILES,"activity change, negative = growth inhibition",Potency
O=c1oc2ccc(C#CC3(O)CCCCC3)cc2cc1-n1cc(-c2ccsc2)nn1,-28.1% (inactive),
CC(=O)OC1CCC2(C)C(=CCC3C4CC(=O)N(O)C(=O)C4(C)CCC32)C1 (configuration not stated),,5.17 µM (active)
COc1ccc(N2CCN(Cc3nc4c(c(=O)[nH]c(=O)n4C)n3Cc3ccc(Cl)cc3)CC2)cc1,-9.95% (inactive),
O=C(CN(c1cccc(Cl)c1)S(=O)(=O)c1ccccc1)NN=C1CCCC1,9.75% (inactive),
C=C[C@](C)(O)CCC1C(=C)CCC2[C@@](C)(CO)CCC[C@@]12C (some centres not stated),,18.4 µM (active)
C[C@H]1CN([C@@H](C)CO)C(=O)CCCn2cc(nn2)CO[C@@H]1CN(C)S(=O)(=O)c1ccc(-n2cccn2)cc1,-29.1% (inactive),
Cc1noc(COc2ccccc2OCc2onc(C)c2Cl)c1Cl,-14.2% (inactive),
CCC(C)Cn1c(O)cc2nn(-c3nc4ccccc4s3)c(=O)c-2c1C (configuration not stated),,18.4 µM (active)
CC(C)CC(NS(=O)(=O)c1ccc2c(c1)oc(=O)n2C)C(=O)NCc1ccccc1Cl (configuration not stated),-11.8% (inactive),
Cc1noc(C)c1COc1ccc2ccc(=O)oc2c1,1.31% (inactive),
COC(=O)[C@@H]1C[C@H]2CC[C@H](O)C[C@H]2N1Cc1ccc(N2CCN(C)CC2)cc1,9.08% (inactive),
CCOC(=O)C1=C(N)N2C(=O)C(C)SC2=C(C(=O)OCC)C1c1cc(OC)c(OC)c(OC)c1 (configuration not stated),15.8% (inactive),
Cc1ccc(NC(=O)CCN2C(=O)c3ccccc3C2=O)cc1C,3.57% (inactive),
CCOCCCNC(=O)C(NC(=O)CNC(=O)c1ccccc1)c1ccc(OC)cc1 (configuration not stated),4.34% (inactive),
Cc1ccc(OC(=O)c2ccccc2C(=O)OCC(F)(F)C(F)F)cc1,-4.89% (inactive),
Cc1ccnc(NC(=O)CCNS(=O)(=O)c2ccc(C)c(C)c2)c1,0.695% (inactive),
CCOC(=O)N1CCN(C(=O)C[C@@H]2C[C@@]3(C(=O)OC)CCCCC=C3N(CCC3=CCCCC3)C2=O)CC1,,16.4 µM (active)
COc1ccc(Oc2coc3cc(OC(=O)c4cncc(Br)c4)ccc3c2=O)cc1,-27.9% (inactive),
CCN(CC)S(=O)(=O)c1ccc(OC)c(NC(=O)CCc2c(C)noc2C)c1,12.1% (inactive),
CN(C)CCNC(=O)Nc1cccc(Cl)c1Cl,-9.59% (inactive),
Clc1ccc(-c2cc(COc3ccccc3)no2)cc1Cl,-3.75% (inactive),
COCCCN1C(=O)C(CC(=O)NCc2cccs2)CC(C(=O)N2CCOCC2)=C1C (configuration not stated),3.62% (inactive),
COc1cc(OC)cc(C(=O)NCCCn2ccnc2)c1,12.1% (inactive),

SMILES,"activity change, negative = growth inhibition",Potency
CCn1c(SCc2cccc(C(=O)O)c2)nnc1-c1ccc(Cl)cc1,2.06% (inactive),
COc1ccc(N2CCC(N3CCN(C)C(CCO)C3)CC2)cc1 (configuration not stated),25.1% (inactive),
Cc1cccc(N2C(=O)c3ccc(C(=O)Nc4cccc(C(=O)O)c4)cc3C2=O)c1,-29.4% (inactive),
CCOC(=O)[C@]12CCCC=C1N(CCC1=CCCCC1)C(=O)[C@H](CC(=O)NCCCOC)C2,,20.6 µM (active)
CN1CCc2nc(SC(C(=O)O)c3ccccc3)c(C#N)c(-c3cccs3)c2C1 (configuration not stated),-9.2% (inactive),
COc1ccc(C2C(C#N)=C(N)N(c3ncn[nH]3)C3=C2C(=O)CCC3)cc1 (configuration not stated),-0.937% (inactive),
CN(C)C(=O)c1cccc(-c2cnc3c(NC=O)cc(-c4ccc(F)cc4)cn23)c1,,6.51 µM (active)
CCOC(=O)NC(=O)CSc1nnc(SCCC(=O)O)s1,-12.6% (inactive),
C=CCC[C@@H](Cc1ccc(F)cc1)C(=O)OC[C@@H](C)NC(=O)[C@H](CC=C)CC(=O)N(CCO)Cc1ccccc1,,8.2 µM (active)
COC(=O)c1nc(NC(=O)c2ccc(Cl)cc2)n[nH]1,-16% (inactive),
N#CCCN(C(=O)COC(=O)c1ccc2c(c1)OCCO2)c1ccccc1,-5.69% (inactive),
O=C(O)C1CCC(CNS(=O)(=O)c2ccc(Br)cc2)CC1 (configuration not stated),18.6% (inactive),
CNc1cc(-c2c(C)noc2C)ncn1,,14.6 µM (active)
CCCCOc1ccc(C(=O)NCc2ccncc2)cc1,-49% (inactive),
COC(=O)C(NS(=O)(=O)c1ccc(F)cc1)c1ccccc1 (configuration not stated),-17.5% (inactive),
O=C(Cc1ccccc1)NNC(=O)C1CCN(c2ncccn2)CC1,-26.3% (inactive),
Cc1ccc(Cc2cncc(O)c2)cc1S(=O)(=O)O,-0.5% (inactive),
CCC(C)(C)n1nnnc1C(c1ccc(OC)c(OC)c1)N1CCN(C(=O)c2ccco2)CC1 (configuration not stated),1.91% (inactive),
NC(=O)COC(=O)c1sc2cc(F)ccc2c1Cl,14.2% (inactive),
NS(=O)(=O)c1ccc(NS(=O)(=O)/C=C/c2ccccc2)cc1,-16.4% (inactive),
Cc1cccc(NS(=O)(=O)c2cc(Cl)ccc2Cl)n1,-14.9% (inactive),
Cc1cc(C)n2nc(C(=O)Nc3cccc(S(=O)(=O)N4CCOCC4)c3)nc2n1,-4.7% (inactive),
Cc1cc(Br)ccc1NC(=O)c1cnc(N2CCN(c3ccccn3)CC2)c2ccccc12,,13 µM (active)

SMILES,"activity change, negative = growth inhibition",Potency
CN[C@@H]1[C@H](O[C@H]2[C@H](O[C@H]3[C@H](O)[C@@H](O)[C@H](N=C(N)N)[C@@H](O)[C@@H]3N=C(N)N)O[C@@H](C)[C@]2(O)CO)O[C@@H](CO)[C@H](O)[C@H]1O,-5.68% (inactive),
CC[C@]12c3[nH]c4ccc(Cl)cc4c3CCN1C(=O)[C@@H](CC(=O)NCCCOC)C[C@@H]2C(=O)N1CCN(C(=O)C2CC2)CC1,-14.3% (inactive),
O=C(NCc1csc(-c2cccs2)n1)C1CC1,-6.41% (inactive),
Cc1c(C(=O)Nc2ccccc2Cl)oc2ccc(S(=O)(=O)N3CCC4(CC3)OCCO4)cc12,-27.9% (inactive),
CC(=O)NCC(=O)N(Cc1ccco1)C1(C(=O)NC2CCCC2)CCCCC1,-4.34% (inactive),
CCN(c1ccccc1)S(=O)(=O)c1cccc(C(=O)O)c1,11.1% (inactive),
Cc1ccc(S(=O)(=O)N2CCCCC2)cc1NC(=O)CCNC(=O)c1ccccc1Cl,-27.7% (inactive),
C=CCC[C@@H](CCCCC)OC(=O)/C=C/[C@@H](O)[C@H](O)C[C@H](O)CC=C,,18.4 µM (active)
CC/C(Cc1ccccc1)=N/NC(=O)CCn1nnc2ccccc21,0.293% (inactive),
COC(=O)C1(O)CC(C(C)C)=NN1C(=O)c1ccc(Cl)cc1 (configuration not stated),-9.27% (inactive),
Cc1nc2ccccc2n1CC(O)c1ccccc1 (configuration not stated),-19.5% (inactive),
N#C/C(=C\c1ccc(O)c(O)c1)C(N)=O,,inactive and 29.9 µM (active)
COc1cccc(Cn2c(SCc3ccc(C(=O)N4CCC(C)CC4)cc3)nc3ccncc32)c1,,20.6 µM (active)
N/C(=N\OC(=O)CCc1ccccc1)c1cccnc1,1.89% (inactive),
CCCCNc1nc2c(c(=O)n(C)c(=O)n2C)n1Cc1cccc(OC)c1,,1.84 µM (active)
Nc1cccc(-c2cncc(N3CCN(Cc4ccccn4)CC3)n2)c1,-26.4% (inactive),
O=C(O)C1CCN(S(=O)(=O)N2CCOCC2)CC1,0.819% (inactive),
CN(C)CCCNC(=S)N1CCC(c2nc3ccccc3[nH]2)CC1,10.9% (inactive),
Brc1ccccc1/C=N/Nc1nc2ccccc2o1,-21.9% (inactive),
O=C(CNS(=O)(=O)c1ccc(Br)s1)N1CCN(C(=O)c2ccco2)CC1,-15.3% (inactive),
O=C(O)CCn1c(SCc2cc(=O)n3ccccc3n2)nc2ccsc2c1=O,-2.92% (inactive),

# Source: PubChem BioAssay AID686978 (National Center for Advancing Translational Sciences (NCATS), 2013)
